# Screening data (PubChem)
# Most compounds without a hit are left out; they make up all but 10% or so of the library.
# BAZ2B block = qHTS Assay for Inhibitors of BAZ2B; Bromodomain adjacent to zinc finger domain protein 2B (Homo sapiens), Q9UIF8; AlphaScreen BAZ2B-H3K14Ac peptide displacement; Potency, µM (series often up to 114 µM), usual class: inhibitors; actives 4.4% (n = 360,000); further: nearly all actives have a fitted effect of over 60% in size
#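 In this displacement format the biotinylated H3(5-23) peptide acetylated at Lys14 serves as ligand at 50 nM, with BAZ2B at 50 nM in PBS pH 7.4 containing 0.01% Tween-20. Donor and acceptor beads are 10 ug/mL final.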
# JMJD2A Tudor inh = qHTS Assay for Inhibitors of JMJD2A-Tudor Domain. AlphaScreen JMJD2A-Tudor / H3K4me3 peptide binding. Potency, µM (doses to about 114 µM), actives largely listed as inhibitors. actives 4.4% (n = 390,000). AID 504339, 2011; further: nearly all actives have a fitted effect of over 50% in size
# GLS inhibitor = qHTS for Inhibitors of Glutaminase (GLS). GLS enzymatic activity, qHTS titration. Potency, µM (titrated, usually from 45.5 µM), hits mostly inhibitors. actives 0.21% (n = 410,000)
#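 Compounds were pin-transferred onto hKGA, after which L-glutamine (1 mM solution) and a detection mix of glutamate oxidase, HRP and Amplex Red were added. Initial and 30 min RT fluorescence reads were collected.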
# HP1b chromo inh = HTS for Inhibitors of HP1-beta Chromodomain Interactions with Methylated Histone Tails. Chromobox protein homolog 1 (Homo sapiens), P83916. AlphaScreen HP1-beta / biotin-H3K9me3 peptide binding. Potency, µM (series often up to 114 µM), actives largely listed as inhibitors. actives 0.56% (n = 390,000); further: nearly all actives have a fitted effect of over 70% in size
# Target sequence (P83916 whole entry, looked up): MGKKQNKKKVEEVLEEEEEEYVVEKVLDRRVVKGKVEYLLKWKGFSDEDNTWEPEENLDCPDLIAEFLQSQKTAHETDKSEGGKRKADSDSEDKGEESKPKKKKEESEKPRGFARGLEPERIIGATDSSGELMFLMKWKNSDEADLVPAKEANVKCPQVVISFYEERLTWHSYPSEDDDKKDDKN
#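 Compound inhibition of the preformed complex between 50 nM HP1-beta and 50 nM biotinylated H3K9me3 peptide was read by AlphaScreen. Buffer was PBS pH 7.4 with 0.01% Tween-20. Incubations ran 30 min at room temperature, with 10 ug/mL donor/acceptor beads.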
# G9a inh = qHTS Assay for Inhibitors of Histone Lysine Methyltransferase G9a; G9a H3K9 monomethylation, AlphaScreen, 2 h; actives 8.8% (n = 350,000); Histone-lysine N-methyltransferase EHMT2 (Homo sapiens), Q96KQ7; AID 504332, 2011; Potency, µM (series often up to 102 µM), most hits filed as inhibitors; further: nearly all actives have a fitted effect of over 75% in size
# Target sequence (Q96KQ7 913-1193 limits assumed): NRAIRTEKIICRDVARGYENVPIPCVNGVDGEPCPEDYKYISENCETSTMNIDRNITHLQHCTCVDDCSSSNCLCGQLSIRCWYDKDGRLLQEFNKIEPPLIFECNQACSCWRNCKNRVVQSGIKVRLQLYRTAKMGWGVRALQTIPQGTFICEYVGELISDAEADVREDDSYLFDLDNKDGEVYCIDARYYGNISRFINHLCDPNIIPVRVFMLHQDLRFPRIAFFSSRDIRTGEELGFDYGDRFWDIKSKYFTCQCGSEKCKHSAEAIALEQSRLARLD
#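 Enzyme 20 nM + cpd, 15 min RT; add b-H3K9 pep 500 nM / SAM 20 uM; 2 h RT; anti-H3K9me1 Ab 0.5 ug/mL + SA donor / anti-rabbit acceptor beads 20 ug/mL each, 10 min; AlphaScreen read.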
# A number is an active result; i = inactive; ? = inconclusive; nt = no result given; [ ] = remark or other dose. The call rests on the fitted dose curve; in most records, active means well fitted curve in the direction sought with a large enough effect; inconclusive means small, poorly fitted or top-dose-only effect, or another doubt; inactive means no such curve, though single readings can be large; an effect the other way counts as inactive or inconclusive.
SMILES,BAZ2B block,JMJD2A Tudor inh,GLS inhibitor,HP1b chromo inh,G9a inh
CCCCN(C(=O)c1ccc2c(c1)OCO2)c1ccccc1,i,i,i,i,50µM
CCC1CCCCN1C(=O)CCS(=O)(=O)c1cc2c(cc1C)NC(=O)CO2 (configuration not stated),?,?,i,?,8.91µM
COc1ccc(CN2CCN(C)CC2)cc1OCc1ccccc1,i,i,i,i,?
Cc1ccc2nc(C3CCN(CC(=O)N4CCCCCC4)CC3)[nH]c2c1,i,i,i,i,i
CCOC(=O)c1noc2ncnc(Nc3cc(Cl)c(OC)cc3OC)c12,i,i,i,i,i
Cn1c(=O)n(Cc2ccccc2)c(=O)c2c1nc1n2CCCN1CCc1ccccc1,?,?,i,?,50µM
COc1ccccc1/C=C/C=c1\sc2nc(=O)c(Cc3ccccc3)nn2c1=O,45µM,56µM,i,i,nt
FC(F)Sc1ccc(N=C2NN=C(c3ccc4c(c3)OCCO4)CS2)cc1,i,i,nt,?,nt
NC(=O)C1CCN(c2c([N+](=O)[O-])cc(C(F)(F)F)cc2[N+](=O)[O-])CC1,i,i,i,i,nt
COc1cccc2[nH]c3ccccc3c(=O)c12,i,i,i,i,i
Cn1cnc([N+](=O)[O-])c1Sc1ncccc1N,i,i,i,i,3.55µM
COc1ccc(NC(=O)CSc2n[nH]c(-c3ccco3)n2)cc1,?,i,i,i,i[12.7 µM]
Nc1nc(O)c(N=Nc2ccc(S(N)(=O)=O)cc2)c(=O)[nH]1,i,i,i,i,?
COc1ccc(N2CCN(C(=O)CN=C3NS(=O)(=O)C(c4ccc(C)cc4)=C3C)CC2)cc1,i,i,i,i,40µM
CCCCC1CN2CCc3c([nH]c4ccccc34)C2(C)C1 (configuration not stated),?,i,i,i,79µM
CC[n+]1c(C)sc2cc(C)ccc21,i,i,i,i,?
Cc1ccc(NC(=S)Nc2cccc3cnccc23)cc1C,i,i,i,?,i[12.7 µM]
COCCCNS(=O)(=O)c1ccc(N2CCCCS2(=O)=O)cc1,i,i,i,i,i[12.7 µM]
COc1ccccc1NC(=O)CSc1nnc(-c2nonc2NC(C)=O)n1-c1ccccc1,i,i,i,i,i
C/C(CC(C)C)=N\NS(=O)(=O)c1ccc(C)c([N+](=O)[O-])c1,i,?,i,i,32µM
COc1ccc(C2C=C(c3cccs3)Nc3nc(CCCO)nn32)cc1 (configuration not stated),?,nt,nt,nt,40µM
O=C(NC1CC1)c1cc(=S)[nH]c2ccccc12,nt,17.8µM,i,i,nt
COCCCNC(=O)CSc1nc2cc3c(cc2c(=O)n1CCCCCC(=O)NCc1ccc(OC)cc1)OCO3,i,i,i,i,i
Cc1cc(/C=C2\SC(=S)NC2=O)c(C)n1-c1cccc(O)c1,50.1µM,i[11.4 µM],i,?,39.8µM
CCCCSCCCNC(=O)C1CCN(Cc2nc(-c3ccc(CC)cc3)oc2C)CC1,i,?,i,i,i
SMILES,BAZ2B block,JMJD2A Tudor inh,GLS inhibitor,HP1b chromo inh,G9a inh
N#CN1CCC(NS(=O)(=O)c2ccc(C(F)(F)F)cc2)CC1,nt,i,i,i,nt
CCOC(=O)c1[nH]c2cc(OC)c(OC)cc2c1NC(=O)C(C)N1CCN(Cc2ccccc2)CC1 (configuration not stated),?,i,i,i,45µM
CCOC(=O)c1cccc(NC(=O)c2oc3c(c2C)-c2nn(CC)cc2CC3)c1,i,i,i,i,i
O=C(NCC(c1cccnc1)N1CCOCC1)c1cccs1 (configuration not stated),i,i,i,i,44.7µM
Cc1ccc(C)c(N(CC(=O)NC2CCCC2)C(=O)c2cc3cc4cccc(C)c4nc3s2)c1,i,i,i,i,i[0.0925 µM]
Cc1ccc(C)c(Nc2nc3c(S(=O)(=O)c4ccc(Br)cc4)nnn3c3ccsc23)c1,50.1µM,56.2µM,i,i,17.8µM
O=C(CCCCCNC(=S)Nc1ccccc1)C[N+](=O)[O-],i,i,i,i,45µM
